# Source: ChEMBL document CHEMBL1157539, “Thousands of chemical starting points for antimalarial lead identification” (Nature, 2010)
# Tested on: Plasmodium falciparum
# Assay: GSK_TCMDC: Inhibition of Plasmodium falciparum 3D7 in whole red blood cells, using parasite LDH activity as an index of growth. Test compounds present at 2uM
# Assay type: functional
row,SMILES,Inhibition [%]
1,FC(F)(F)c1ccc2[nH]c(-c3cccc(-c4ccc(CNCCN5CCNCC5)cc4)c3)nc2c1.O=C(O)C(F)(F)F,96
2,CCCCCCN1CCC(NCc2ccc(CN(C)C)cc2)CC1.O=C(O)C(F)(F)F,92
3,O=C(O)C(F)(F)F.O=S(=O)(NCCN1CCCC1)c1cccc(-c2ccc(CNC3Cc4ccccc4C3)cc2)c1,99
4,CC(C)NC[C@@H](O)[C@H](Cc1ccccc1)NC(=O)c1cc2c3c(c1)c(C(C)C)cn3CCS(=O)(=O)N2C.O=CO,98
5,Cc1cc(C2NC(=O)c3ccccc3N2)c(C)n1-c1ccc2c(c1)OCO2 (stereo unspecified),86
6,O=c1c2ccccc2[nH]c2nc3ccccc3c(Nc3ccccc3)c12,98
7,O=C(Nc1ccsc1)Nc1cccc(-c2cccc(-c3nc4cc(C(F)(F)F)ccc4[nH]3)c2)c1,100
8,O=C(NC1CCN(c2ccc(F)cc2[N+](=O)[O-])CC1)c1cccs1,90
9,O=C(NCc1cccc(CN2CCOCC2)c1)c1cc(Br)cc(N2CCN(c3ccncc3)CC2)c1.O=C(O)C(F)(F)F,99
10,CS(=O)(=O)n1c(CN2CCN(c3ncc(C(F)(F)F)cc3Cl)CC2)nc2ccccc21,83
11,O=C(NCc1cccc(C(F)(F)F)c1)C1CCCN(C(=O)c2ccc(O)c(-c3ccc(Cl)c(Cl)c3)c2)C1 (stereo unspecified),94
12,COc1ccc(CCn2c(=N)c(C(=O)NCc3cccnc3)cc3c(=O)n4cccc(C)c4nc32)cc1,92
13,C=CCNS(=O)(=O)c1ccc(NC(=O)C(C)Oc2ccc([N+](=O)[O-])cc2)cc1 (stereo unspecified),100
14,CCc1cn2c3c(cc(C(=O)N[C@@H](Cc4cccc(Cl)c4)[C@H](O)CNC4CCCCC4)cc13)N(C)S(=O)(=O)CC2.O=CO,97
15,N#Cc1ccc(NC(=O)Nc2ccc(OC(F)(F)F)cc2)cc1,98
16,O=C(O)C(F)(F)F.c1cc(-c2ccc(CNCCCn3ccnc3)cc2)cc(-c2nc3ccccc3[nH]2)c1,100
17,O=[N+]([O-])c1ccc2c(c1)c1ccccc1n2Cc1ccccc1O,93
18,CCN(CC)CCOc1ccc(Nc2ncc3cc(-c4c(Cl)cccc4Cl)c(=O)n(C)c3n2)cc1 [PD-0166285],90

row,SMILES,Inhibition [%]
1,Cc1cccc2nc(-c3cccc(-c4ccc(CNCc5ccccc5)cc4)c3)[nH]c12.O=C(O)C(F)(F)F,99
2,CN1CCN(CCCN(C(=O)Nc2cc(C(F)(F)F)cc(C(F)(F)F)c2)c2ccccc2Cc2ccccc2)CC1,89
3,Cc1cc(N2CCCC2)nc(Nc2ccc(NC(=O)C(C)(C)C)cc2)n1,95
4,O=C(CCc1c[nH]cn1)Nc1cccc(-c2ccc(-c3nc4cc(F)ccc4[nH]3)s2)c1,100
5,CCNc1cc(C(=O)N[C@@H](Cc2ccccc2)[C@H](O)CN[C@@H](C)c2cccc(OC)c2)cc(N2CCCC2=O)c1.O=CO,95
6,OC(CNCc1ccccc1OCc1ccccc1)c1cc(C(F)(F)F)cc(C(F)(F)F)c1 (stereo unspecified),100
7,COc1ccc(C=NN=c2cc(C)[nH]c3ccccc23)cc1OC,91
8,COc1ccc(-c2ccc(CNCc3ccc(F)cc3)cc2)cc1S(=O)(=O)NCCN1CCCC1.O=C(O)C(F)(F)F,98
9,O=C(Nc1cccc(C(F)(F)F)c1)NC1CCN(c2ccnc3ccccc23)CC1.O=C(O)C(F)(F)F,100
10,CCCCN(CCCC)C(=N)c1cccc2c1CCCC2.Cl,95
11,CNC(=O)CSc1nnc(-c2ccc(C)cc2)c(-c2ccc(C)cc2)n1,94
12,CCN1CCN(c2cc(C)c3cc(NC(=O)c4ccc(OC)c([N+](=O)[O-])c4)ccc3n2)CC1,100
13,Cc1cc(-c2ccc(NC(=O)N3CCc4cc(Br)c(N5CCN(C)CC5)cc43)cc2)cc(C)n1,92
14,O=C(/C=C/c1ccc(C(F)(F)F)cc1)NCCCCCN1CCCN(C(=O)Nc2ccc(Cl)c(Cl)c2)CC1,100
15,O=C(Nc1ccc(N2CCCCC2)c(Cl)c1)c1ccco1,96
16,COCCn1ccc2c3c(N)nc(N)nc3ccc21,93
17,CC(C)(CNCc1cc(Cl)cc(Cl)c1)c1nc(-c2ccnc(N)n2)c(-c2ccc(Cl)c(O)c2)[nH]1.Cl,92
18,O=C1OC2(CN1CC1CCN(Cc3ccc(O)c(Cl)c3)CC1)c1ccccc1-c1ccccc12,97
